# Screening data from PubChem.
# Compounds with a hit are over-represented: about 2.4% of the library has one in this group of screens.
# FEN1 inh: qHTS Assay for the Inhibitors of Human Flap endonuclease 1 (FEN1) | P39748 | 390,000 tested, 0.35% active | Potency, µM (top dose mostly 114 µM), without a hit: at the top dose activity change, negative = inhibition, usual class: inhibitors | Recombinant FEN1 flap cleavage, fluorescence, 15 min; further: on the % scale 0 is the no-effect control and ±100 the full control effect; nearly all actives have a fitted effect of over 65% in size
#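 Reaction started by adding substrate (50 nM final) to 10 nM enzyme after 15 min room-temperature compound preincubation. Reads at 0 and 15 min, with data normalized and fitted to a four-parameter Hill equation.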
# POLI inh: qHTS for Inhibitors of Polymerase Iota | Pol iota fluorescent replication assay, 10 min | 390,000 tested, 1% active | DNA polymerase iota (Homo sapiens), Q9UNA4 | AID 588590, 2011 | Potency, µM (doses to about 115 µM), for inactives: at the highest dose activity, negative = inhibition, actives largely listed as inhibitors
#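 Pol iota at 10 nM preincubated 15 min with compounds at room temperature; reaction started with fluorescent substrate, 50 nM final. Fluorescence read kinetically at 0 and 10 min; buffer-only wells as negative control.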
# Pol beta inh: qHTS Assay for Inhibitors of DNA Polymerase Beta; P06746; Pol beta primer extension/strand displacement, fluorescence kinetic; Potency, µM (doses to about 114 µM), inactives show at the top dose activity change, negative = inhibition, usual class: inhibitors; 340,000 tested, 1.3% active; AID 485314, 2010; further: on the % scale 0 is the no-effect control and ±100 the full control effect
#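 Curves were derived by four-parameter Hill fits of normalized qHTS data. The kinetic fluorescent primer-extension read was taken at 0 and 10 min after 50 nM substrate, following a 15 min room-temperature preincubation of 10 nM enzyme with compounds.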
# Pol eta inh-1: qHTS for Inhibitors of Polymerase Eta | Potency, µM (top dose mostly 114 µM), without a hit: at the top dose activity change, negative = inhibition, usual class: inhibitors | 390,000 tested, 1.2% active | DNA polymerase eta (Homo sapiens), Q9Y253 | recombinant Pol eta, fluorescent DNA replication assay; further: on the % scale 0 is the no-effect control and ±100 the full control effect
#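 Pol eta (10 nM) was preincubated with compounds for 15 min at room temperature, after which fluorescent replication substrate (50 nM final) was added to start the reaction. Fluorescence was read kinetically at 0 and 10 min.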
# Pol kappa inh-1: qHTS for Inhibitors of Polymerase Kappa. DNA polymerase kappa (Homo sapiens), Q9UBT6. purified Pol kappa, fluorescent DNA synthesis assay, 10 min. Potency, µM (titrated, usually from 107 µM), for inactives: at the highest dose activity, negative = inhibition, usual class: inhibitors. 400,000 tested, 0.53% active. AID 588579, 2011; further: on the % scale 0 is the no-effect control and ±100 the full control effect
# Target sequence (Q9UBT6 whole entry, looked up): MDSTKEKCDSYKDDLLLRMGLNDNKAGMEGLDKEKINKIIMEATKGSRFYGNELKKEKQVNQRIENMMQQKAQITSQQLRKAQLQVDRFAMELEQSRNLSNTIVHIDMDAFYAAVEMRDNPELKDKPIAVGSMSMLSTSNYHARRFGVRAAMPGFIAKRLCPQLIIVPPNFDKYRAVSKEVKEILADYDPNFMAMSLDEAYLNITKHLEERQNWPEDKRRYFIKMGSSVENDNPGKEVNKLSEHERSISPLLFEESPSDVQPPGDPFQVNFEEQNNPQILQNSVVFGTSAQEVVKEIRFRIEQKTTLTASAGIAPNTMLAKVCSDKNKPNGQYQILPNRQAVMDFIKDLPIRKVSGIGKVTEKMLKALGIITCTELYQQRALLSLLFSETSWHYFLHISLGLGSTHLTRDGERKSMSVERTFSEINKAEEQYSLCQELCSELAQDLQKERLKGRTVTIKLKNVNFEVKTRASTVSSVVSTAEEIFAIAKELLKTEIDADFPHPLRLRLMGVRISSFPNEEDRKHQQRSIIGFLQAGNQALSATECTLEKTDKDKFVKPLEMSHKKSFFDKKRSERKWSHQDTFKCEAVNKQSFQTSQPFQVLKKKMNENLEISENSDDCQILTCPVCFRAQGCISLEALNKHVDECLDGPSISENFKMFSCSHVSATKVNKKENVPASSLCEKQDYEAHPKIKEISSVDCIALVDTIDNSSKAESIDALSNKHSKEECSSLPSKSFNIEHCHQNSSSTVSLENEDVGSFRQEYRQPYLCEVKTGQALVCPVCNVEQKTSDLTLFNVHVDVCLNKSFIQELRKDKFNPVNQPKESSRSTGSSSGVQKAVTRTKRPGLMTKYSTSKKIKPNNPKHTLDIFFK
#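 50 nM final substrate added after 15 min RT preincubation of 10 nM Pol kappa with compound; fluorescence read at 0 and 10 min.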
# WRN inhibitor: qHTS for Inhibitors of WRN Helicase; Bifunctional 3'-5' exonuclease/ATP-dependent helicase WRN (Homo sapiens), Q14191; WRN helicase unwinding, fluorescent forked duplex, kinetic; Potency, µM (series often up to 114 µM), for inactives: at the highest dose activity change, negative = inhibition, actives largely listed as inhibitors; 360,000 tested, 0.46% active; AID 651768, 2012; further: on the % scale 0 is the no-effect control and ±100 the full control effect; nearly all actives have a fitted effect of over 55% in size
#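 Fluorescence dequenching readout, ex 525 nm/em 598 nm, kinetic mode: forked duplex DNA (100 nM final) with adjacent fluorophore and quencher unwound by WRN (20 nM final) with 2 mM ATP. Compound preincubation 15 min, room temperature.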
# Pol kappa inh-2: qHTS for Inhibitors of Polymerase Kappa: Confirmatory Assay for Cherry-picked Compounds; shares compounds with Pol eta inh-1; purified Pol-kappa, fluorescent strand-displacement substrate; Potency, µM, actives largely listed as inhibitors; 920 tested, 76% active; AID 720501, 2013
# Pol eta inh-2: qHTS for Inhibitors of Polymerase Eta: Confirmatory Assay for Cherry-picked Compounds | shares compounds with Pol eta inh-1 | 2,600 tested, 64% active | Potency, µM, most hits filed as inhibitors | Pol eta primer extension, TAMRA/BHQ fluorescence, 10 min | AID 720502, 2013
# Starred values were filed as active, the others as inactive; ? = inconclusive; · = no result given; [ ] = remark or other dose. The call rests on the fitted dose curve; in most records, active means well fitted curve in the direction sought with a large enough effect; inconclusive means small, poorly fitted or top-dose-only effect, or another doubt; inactive means no such curve, though single readings can be large; an effect the other way counts as inactive or inconclusive. Potency means the concentration at half of the fitted maximal effect.
SMILES,FEN1 inh,POLI inh,Pol beta inh,Pol eta inh-1,Pol kappa inh-1,WRN inhibitor,Pol eta inh-2,others
Cc1cc(C)c(C(=O)/C=C/c2ccco2)c(=O)[nH]1,-4%,?,14µM*,56µM*,?,-3%[11.6 µM],85*,
O=C(O)c1ccc(/C=C2/SC(=S)N(Cc3ccccc3)C2=O)cc1,9%,-18%,-28%,-16%,-3%,-3%,·,
Cc1cc(N2CCCCC2)nc2ccc(NC(=O)/C=C/c3ccccc3OC(C)C)cc12,-7%,32%,30%,-14%,2%,·,·,
Cc1cccc(C)c1NC(=O)Cn1c(=O)n(Cc2ccco2)c(=O)c2ccc(C(=O)NC3CCCC3)cc21,-15%,14%,52%,-4%,-3%,·,·,
O=[N+]([O-])c1ccc2c(c1)N([O-])C1(CCCCC1)[N+]2=O,?,11µM*,-2%,22µM*,?,?,85*,
COc1ccc(O)c(/C=N/NC(=O)c2cccc(N3CCCC3=O)c2)c1,-1%,?,18%,-9%,0%,4%,·,
C=C1C(=O)OC2C1CCC(C)C1C=CC(=O)C12C (centres undefined),5%,45µM*,·,14µM*,-39%,-19%,?,
Cc1ccc(C(=O)CSC2=C(C#N)C(c3ccco3)CC(=O)N2)c(C)c1 (centres undefined),-1%,18µM*,32µM*,79µM*,?,?,?,
CCCCNC(=O)NS(=O)(=O)c1ccc(CO)cc1,·,·,·,·,11%[60.1 µM],·,·,
O=Cc1ccc(-c2cccc(C(=O)O)c2)o1,5%,?,?,10µM*,?,-5%[11.6 µM],48*,
Cc1ccc(NC(=O)CN(c2ccccc2)S(=O)(=O)N(C)C)cc1C,7%,-12%,7%,-12%,-1%,-14%[57.1 µM],·,
Cc1oc(-c2ccc(C(=O)Nc3cccc(C(F)(F)F)c3)cc2)nc1CSc1ccccc1,-14%,29%,6%,-16%,-4%,·,·,
Clc1ccc(Cn2c3c(c4ccccc42)CCc2cc4ccccc4nc2-3)cc1,8%,20%,·,·,7%,·,·,
Cc1cccc(C)c1NC(=O)CN(C)C(=O)c1ccc2nc[nH]c2c1,-2%,22µM*,·,?,?,-8%[11.6 µM],67*,
COc1ccc(C2=CC3=C(Br)C(=O)C(C)(OC(=O)c4cccs4)C(=O)C3=CO2)cc1 (centres undefined),?,?,·,40µM*,?,?,?,
C[C@@H]1Cc2c(O)c(O)cc(O)c2C(=O)O1,56µM*,?,2.8µM*,22µM*,79µM*,-21%,67*,
Cc1ccc(C)c(-n2c3nc(=O)[nH]c(=O)c-3cc3cc([N+](=O)[O-])ccc32)c1,?,20µM*,35µM*,13µM*,?,79µM*,60*,
COc1ccccc1OCCn1c(C(C)Oc2ccccc2)nc2ccccc21 (centres undefined),0%,-9%,-2%,?,?,·,·,
Cc1ccc(-c2cc(NC(=O)C(C)Oc3ccc(C)c(C)c3)on2)cc1 (centres undefined),-6%,5%,13%,-21%,5%,·,·,
O=C(c1ccco1)N(CCC(c1ccccc1)c1ccco1)Cc1ccccc1 (centres undefined),-12%,28µM*,25µM*,22µM*,79µM*,?,?,Pol kappa inh-2=67*
CC(=O)Nc1sc2c(c1-c1nc3ccccc3s1)CCSC2,·,·,·,·,·,·,76*,
CC(=O)Oc1cc(C(=O)OCC(=O)NC23CC4CC(CC(C4)C2)C3)cc(OC(C)=O)c1OC(C)=O,14µM*,?,·,3.2µM*,18µM*,14µM*,9.5*,Pol kappa inh-2=8.4*
Cc1ccc(C(=O)N/C(=C\c2ccc(C)o2)C(=O)O)cc1,11%,-22%,?,32µM*,?,-10%,?,
CCC(=O)N1CCc2cc(Br)cc(S(=O)(=O)CCC(=O)N(C)c3cccc(C)c3)c21,-2%,7%,45µM*,35µM*,-30%,·,85*,
CC(=O)OCC1OC(n2cnc3c(Cl)nc(Cl)nc32)C(OC(C)=O)C1OC(C)=O (centres undefined),·,·,·,·,0%[60.1 µM],·,·,
SMILES,FEN1 inh,POLI inh,Pol beta inh,Pol eta inh-1,Pol kappa inh-1,WRN inhibitor,Pol eta inh-2,others
CC(=O)CCC(=O)O,·,·,·,·,1%[60.1 µM],·,·,
CN1CCc2nc3sc(C(=O)Nc4c(F)cccc4F)c(N)c3cc2C1,?,37%,-3%,-28%,-15%,·,·,
C/C(=N\Nc1ccc(Cl)c(C(=O)O)c1)c1cccs1,-25%,?,14µM*,18µM*,?,-14%[11.6 µM],30*,
Cc1ccc(NC(=O)CCc2nc3sc4c(c3c(=O)[nH]2)CCCC4)c(Br)c1,-3%,40µM*,·,25µM*,?,?,85*,
CCCNC(=O)c1ccc2nc(-c3ccccc3)c(-c3ccccc3)nc2c1,-8%,5%,-16%,-12%,-4%,-8%,·,
CCOc1ccc(NC(=O)CSC2=Nc3ccccc3C3=NC(CC(=O)NCc4ccccc4OC)C(=O)N23)cc1 (centres undefined),-3%,10%,62%,-20%,0%[60.1 µM],·,·,
N[C@@H](CO)C(=O)NNCc1ccc(O)c(O)c1O,·,·,·,·,2%[19.4 µM],·,·,
CC1=NN(c2cccc(C(=O)O)c2)C(=O)/C1=C\C=C/c1ccccc1,79µM*,?,0%,18µM*,-15%,?,27*,
Nc1c(C(=O)Nc2ccc(C(=O)O)cc2)sc2nc3c(cc12)CCCC3,2%,20%,-23%,?,-3%,·,·,
CCn1cc(S(=O)(=O)c2ccc(C)cc2C)c(=O)c2cc(F)c(N3CCCC3)cc21,4%,-21%,-8%,11%,-4%,·,·,
CCC(C)NC(=O)C1CCN(C(=O)c2ccc(-n3ccc4ccccc43)s2)CC1 (centres undefined),-1%,-19%,0%,-15%,-24%,·,·,
